Source: PubChem BioAssay
An excerpt weighted towards active compounds, which were near 4.1% of everything screened.
hgDAF-12 ag: H. glycines DAF-12 receptor agonists, primary screen, cell-based, luminescence, HEK293, GAL4 fusion, UAS-luciferase | activation, % at 6.8 µM | HEK293 GAL4-hgDAF12 UAS-luciferase reporter, agonist luminescence; normalized to butyrate control | 1.8% of 370,000 active;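 active = activation above a cutoff set at the mean of all screened compounds plus 3 SD, cut at about 10% in these data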;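 note: 0% = DMSO wells and 100% = sodium butyrate wells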
DAX1 inh-1: DAX1 (NR0B1) inhibitors on StAR promoter, primary screen, cell-based, luminescence, SF-1 (NR5A1), full-length DAX-1; 1.1% of 370,000 active; inhibition, % at 6.8 µM; HEK293T StAR-luciferase reporter, SF-1/DAX-1 repression relief;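 active = inhibition above the mean over all tested compounds plus 3 SD, cut at about 3.6% in these data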;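 note: 0% = DAX-1 cells with DMSO and 100% = cells lacking DAX-1 with DMSO; higher inhibition means more luminescence from relief of DAX-1 repression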
hcDAF12 agonist: H. contortus DAF-12 nuclear receptor activators, primary screen, cell-based, luminescence, HEK293, lit1-tk-luc reporter; HEK293 hcDAF-12 lit1-tk-luc reporter; 0% DMSO, 100% Δ7-dafachronic acid; activation, % at 6.8 µM; 1.4% of 370,000 active; AID 652067, 2013;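 active = activation above the mean of all tested compounds plus 3 SD, cut at about 5.5% in these data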;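 note: 100% = response to 3 µM Δ7-dafachronic acid high control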
ssDAF12 agonist: S. stercoralis DAF-12 nuclear receptor activators, primary screen, cell-based, luminescence, HEK293, GRIP1 co-expression, lit1-tk-luc | Nuclear hormone receptor DAF-12 (Strongyloides stercoralis) | activation, % at 6.8 µM | AID 652126, 2013 | HEK293 ssDAF-12/GRIP1 lit1-tk-luc reporter; % of 3 µM dafachronic acid response | 1% of 370,000 active;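 active = activation above the mean over all tested compounds plus 3 SD, cut at about 0.9% in these data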;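 note: 0% = DMSO-only wells and 100% = 3 µM delta7-dafachronic acid wells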
DAX1 inh-2: DAX1 (NR0B1) inhibitors, primary screen, cell-based, HEK293, Gal4-DAX1, luciferase luminescence; 0.99% of 340,000 active; HEK293 Gal4-DAX1 luciferase reporter; Nuclear receptor subfamily 0 group B member 1 (Homo sapiens), P51843; inhibition, % at 6.75 µM;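 active = inhibition above the mean over all tested compounds plus 3 SD, cut at about 4.2% in these data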;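 note: 0% = DAX1-transfected cells with DMSO and 100% = empty-vector control cells with DMSO; inhibition shows as a rise in luminescence from relieved DAX1 repression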
Target sequence (P51843 207-470 limits assumed): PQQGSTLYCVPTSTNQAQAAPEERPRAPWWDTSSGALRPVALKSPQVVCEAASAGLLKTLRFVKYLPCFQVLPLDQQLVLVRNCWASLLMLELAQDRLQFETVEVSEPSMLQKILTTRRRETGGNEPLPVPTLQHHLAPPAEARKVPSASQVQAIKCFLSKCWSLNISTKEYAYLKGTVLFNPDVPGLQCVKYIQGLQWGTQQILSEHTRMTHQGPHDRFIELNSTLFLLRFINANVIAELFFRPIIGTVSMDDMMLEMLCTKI
LXRb hcDAF ctr: LXR agonists, Gal4 luciferase reporter, confirmation, counter-screen for hcDAF-12 agonist project, cell-based, luminescence, HEK293, H. contortus campaign. shares compounds with hcDAF12 agonist. HEK293 Gal4-LXR tk-luc reporter, 24 h; normalized: DMSO 0%, positive control 100%. activation, % at 6.8 µM. 3,400 tested, under 10 active;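 active = mean percent activation of the reporter above a cutoff set as the average over tested compounds plus their standard deviation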
hcDAF12 ag: H. contortus DAF-12 receptor agonists, confirmation, cell-based, luminescence, HEK293, lit1-tk-luc, triplicate; HEK293 hcDAF-12 lit1-tk-luc reporter; % of Δ7-dafachronic acid response; shares compounds with hcDAF12 agonist; 61% of 3,400 active; activation, % at 6.8 µM;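 active = mean activation across triplicate tests above the threshold derived from the earlier primary screen, cut at about 5.5% in these data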;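 note: 0% = DMSO only wells and 100% = 3 µM Δ7-dafachronic acid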
The depositor's hits bear a star; nt = no result shown.

SMILES	hgDAF-12 ag	DAX1 inh-1	hcDAF12 agonist	ssDAF12 agonist	DAX1 inh-2	LXRb hcDAF ctr	hcDAF12 ag
CCCCn1nnnc1NCc1ccc(OC)c(OC)c1	0	-1	8.5*	-2	-2	0	1
COc1ccc(NC(=O)C(c2ccccn2)N(C(C)=O)c2ccc(C)cc2)cc1 (stereo not given)	4	1	10*	1.6*	-1	0	4
COC(=O)C1=C(C)N(C)C(=NCc2cccc(C(F)(F)F)c2)NC1c1cccc(F)c1 (stereo not given)	1	-1	-1	-1	nt	nt	nt
Cc1ccc(C(=O)COC(=O)CNC(=O)c2ccc(N3C(=O)c4ccccc4C3=O)cc2)cc1C	0	0	1	-1	1	nt	nt
Cc1[nH]nc2c1C(c1cccc(C(F)(F)F)c1)N(Cc1ccccc1)C2=O (stereo not given)	-3	-1	-1	-1	nt	nt	nt
O=C(NC1=NCCS1)c1sc2cc(F)ccc2c1Cl	11*	2	9.4*	1.3*	3	2	15*
Cc1sc2ncnc(N[C@@H](Cc3c[nH]c4ccccc34)C(=O)O)c2c1C	5	1	7.0*	1	0	0	5.7*
CS(=O)(=O)N1CCC[C@]2(CC[C@H](CCC#N)O2)C1	2	1	-1	-1	nt	nt	nt
N#Cc1c(NC(=O)c2ccc([N+](=O)[O-])o2)sc2c1CCC2	7	0	8.1*	1.0*	-2	1	5
Cc1nc(NC(=O)c2cccnc2Cl)sc1C	9	1	8.5*	1	3	1	5
O=C(CSc1nc2ccccc2nc1N1CCCCC1)N1CCN(S(=O)(=O)c2cc(Cl)ccc2Cl)CC1	7	-1	-1	-2	nt	nt	nt
Cc1oc2cc3oc(=O)c(CCC(=O)NCCCN4CCCC4=O)c(C)c3cc2c1C	-2	1	-2	-2	-1	nt	nt
CCOC(=O)c1cnc(Nc2nc3ccccc3o2)nc1C	11*	4.2*	6.8*	0	-1	0	1
Clc1ccc(-c2cn3nc4c(nc3n2)CCCC4)cc1	12*	4.2*	8.1*	1	2	1	7.5*
CCOC(=O)[C@]12CCCC3=C1N(CCC3)C(=O)[C@@H](CC(=O)N1CCC(c3ccccc3)CC1)C2	0	-2	-4	-1	nt	nt	nt
N#C/C(=C\Nc1ccc2cn[nH]c2c1)c1nc(-c2ccc(Cl)cc2)cs1	2	0	7.3*	0	2	-1	3
CCc1cc2c(NC(Cc3c[nH]c4ccccc34)C(=O)O)nc(C)nc2s1 (stereo not given)	1	0	5	0	0	nt	nt
CN(C)c1cc2c3ccccc3n(C)c2cc1N	4	0	7.6*	0	2	0	4
CC(=O)c1ccc(NC(=O)C2CCCN2S(=O)(=O)c2ccc(F)cc2)cc1 (stereo not given)	2	0	-3	-2	-1	nt	nt
CC(C)CNC(=S)NC1CC2CCC(C1)N2Cc1ccccc1 (stereo not given)	2	1	6.8*	-1	-1	0	2
O=C(O)c1ccc2c(=O)[nH]c(CCl)nc2c1	1	2	0	-2	0	nt	nt
NC(=O)c1ncn([C@@H]2O[C@H](C(=O)N[C@H](Cc3c[nH]c4ccccc34)C(=O)N3CCN(C(=O)N4CCOCC4)CC3)[C@@H](O)[C@H]2O)n1	0	0	-1	-1	nt	nt	nt
COc1ccc(-c2cc(C(=O)NN=Cc3ccc(C)s3)[nH]n2)cc1	5	-2	0	-1	nt	nt	nt
O=C(O)c1ccccc1-c1noc(-c2ccccc2F)n1	12*	nt	7.3*	0	nt	1	5
O=C(Nc1ccccc1)C(=O)Nc1cccnc1	10	3	9.3*	1	1	1	5
SMILES	hgDAF-12 ag	DAX1 inh-1	hcDAF12 agonist	ssDAF12 agonist	DAX1 inh-2	LXRb hcDAF ctr	hcDAF12 ag
NC(=O)C1CC(=O)N(c2ccc(OCc3ccccc3Cl)cc2)C1 (stereo not given)	6	0	7.3*	0	-1	0	0
CC1C(=O)N2CCCc3cc(S(=O)(=O)N4CCC(C(N)=O)CC4)cc1c32 (stereo not given)	0	0	0	-1	0	nt	nt
S=c1nc(-c2ccc(Br)cc2)[nH]c2ccccc12	0	1	7.3*	1	1	0	9.0*
Cc1cccc(NC(=O)c2c(O)c3ccccc3n(C)c2=O)c1	5	1	7.5*	1.1*	1	1	12*
O=C(Nc1ccc2c(c1)OCCO2)C(=O)NC1CC1	8	2	6.8*	0	1	1	5
COc1cccc(CNC(=O)C2C3C=CC4(CN(Cc5ccccc5)C(=O)C24)O3)c1OC (stereo not given)	-2	0	-3	-1	nt	nt	nt
COc1ccccc1C(=O)N/N=C/c1c[nH]c2ccccc12	6	0	7.0*	1.4*	-1	0	6.3*
Fc1cccc(Cl)c1/C=C/c1cnc2ccccc2n1	16*	3	20*	2.0*	2	2	22*
O=C(Nc1ccc(O)c(-c2nc3ccccc3s2)c1)C1=COCCO1	3	1	1	-1	0	nt	nt
COc1cccc2c1SCc1ccccc1C2CC(N)=O (stereo not given)	0	1	6.8*	0	1	0	3
CC1SC(C)C(=O)N(CC(=O)Nc2ccc([N+](=O)[O-])cc2)C1=O (stereo not given)	0	0	0	-1	1	nt	nt
Cc1occc1C(=O)N=Nc1c(O)n(C)c2ccccc12	17*	3	15*	1.0*	1	2	15*
COc1ccc2c(c1)[C@@H](NC(=O)c1ccncc1)[C@H](C)[C@H]2c1ccccc1	4	0	0	-1	nt	nt	nt
CC(C)C(=O)Nc1cccc(C(=O)Nc2nnc(C(C)C)s2)c1	7	2	2	0	0	nt	nt
